Experimental data as given in PubChem BioAssay (NCI).
“And” between values parts separate entries of the source, which are not always exact repeats. Equal entries are not always repeated. This is part of a sample that, as a whole, favours compounds with a hit. Of some 83,000 tested, about 20% had one in any assay.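 Assay: single dose, 48 h. Readout: percent growth (0 = no net growth; negative = cell death). Active: <10.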 The source made the active and inactive calls.

Key:
Experiment in all cases: NCI-60 one-dose screen, 48 h (100 = growth as untreated, 0 = no growth, -100 = all killed)
Settings in all cases: 10 µM unless noted
HCT-15 colon = test system: HCT-15 colon
HT29 colon = test system: HT29 colon
SNB-75 CNS = test system: SNB-75 CNS
SNB-19 CNS = test system: SNB-19 CNS
U251 CNS = test system: U251 CNS
PC-3 prostate = test system: PC-3 prostate
SK-MEL-5 melanoma = test system: SK-MEL-5 melanoma
UACC-62 melanoma = test system: UACC-62 melanoma
LOX IMVI melanoma = test system: LOX IMVI melanoma
SK-MEL-28 melanoma = test system: SK-MEL-28 melanoma

Measured: growth

C[N+](C)(C)CN1C(=O)c2ccccc2C1=O
inactive: HCT-15 colon 103% | HT29 colon 99.6% | SNB-75 CNS 77.5% | SNB-19 CNS 98.5% | U251 CNS 102% | PC-3 prostate 96.4% | SK-MEL-5 melanoma 102% | UACC-62 melanoma 101% | LOX IMVI melanoma 103% | SK-MEL-28 melanoma 98.6%

CCNC(=O)Nc1ccc(-c2nc3c(c(N4CCOC[C@@H]4C)n2)CCN(C2COC2)C3)cc1
25.1% (inactive) and -5.25% (active): SK-MEL-28 melanoma
22.4% (inactive) and -26.4% (active): SK-MEL-5 melanoma
active: UACC-62 melanoma 9.26% and -20.5%
inactive: HCT-15 colon 60.3% and 15.9% | HT29 colon 49.7% and 15.9% | SNB-19 CNS 59.2% and 15.7% | PC-3 prostate 26.6% and 12.6%
22.9% (inactive) and -33.2% (active): SNB-75 CNS
33.9% (inactive) and 1.39% (active): LOX IMVI melanoma
55.9% (inactive) and 7.52% (active): U251 CNS

O=C(/C=C/c1ccccn1)c1ccccc1O
inactive: HCT-15 colon 39.4% and 62% | HT29 colon 37.7% and 29% | SNB-75 CNS 75% | SNB-19 CNS 77.3% and 81.6% | U251 CNS 38.3% and 68.4% | PC-3 prostate 82.8% | SK-MEL-5 melanoma 75.2% and 88.1% | UACC-62 melanoma 77.5% and 81.6% | LOX IMVI melanoma 20.4% and 21.7% | SK-MEL-28 melanoma 77.6% and 92.6%

CC(C)Cc1ccc(C(C)C(=O)NCc2ccc(Cn3c(=O)sn(CCCI)c3=O)cc2)cc1 (stereo not given)
83.4% (inactive) and -70.5% (active): U251 CNS
101% (inactive) and -54.2% (active): HCT-15 colon
106% (inactive) and -72.2% (active): SK-MEL-28 melanoma
61.7% (inactive) and -58.7% (active): HT29 colon
inactive: SNB-19 CNS 85.4% and 37.4%
74.2% (inactive) and -96.6% (active): SK-MEL-5 melanoma
93.6% (inactive) and -70% (active): PC-3 prostate
99.6% (inactive) and -96.6% (active): LOX IMVI melanoma
95.2% (inactive) and -83.2% (active): UACC-62 melanoma
95.4% (inactive) and -73.6% (active): SNB-75 CNS

CCOC(=O)C(C(=O)OCC)C(c1ccccc1)N1CCN(c2ccccc2)CC1 (stereo not given)
inactive: HCT-15 colon 108% and 94.8% | HT29 colon 107% and 106% | SNB-75 CNS 94.7% and 103% | SNB-19 CNS 99.4% and 110% | U251 CNS 105% and 98% | PC-3 prostate 110% and 109% | SK-MEL-5 melanoma 105% and 102% | UACC-62 melanoma 98.7% and 107% | LOX IMVI melanoma 103% and 98.4% | SK-MEL-28 melanoma 109% and 111%

CC(/C=N/N1C(=O)c2ccccc2C1=O)c1ccccc1 (stereo not given)
inactive: HCT-15 colon 98.2% | HT29 colon 108% | SNB-75 CNS 83% | SNB-19 CNS 95.9% | U251 CNS 99.5% | PC-3 prostate 102% | SK-MEL-5 melanoma 99.4% | UACC-62 melanoma 111% | LOX IMVI melanoma 98.3% | SK-MEL-28 melanoma 103%

CCOC(=O)Nc1nc2ccccc2[nH]1
inactive: HCT-15 colon 102% and 17.9% | HT29 colon 104% and 20.8% | SNB-75 CNS 102% and 23.3% | SNB-19 CNS 99.9% and 31.5% | U251 CNS 96.1% and 26.2% | PC-3 prostate 98.7% and 48% | SK-MEL-5 melanoma 113% and 19.3% | UACC-62 melanoma 102% and 30.8% | LOX IMVI melanoma 99.8% and 43.8% | SK-MEL-28 melanoma 109% and 32.6%

CC1=C(/C=C/C(C)=C/C=C/C(C)=C/C(=O)O)C(C)(C)CCC1
inactive: HCT-15 colon 91.4% and 81.1% and 92% | HT29 colon 88.7% and 89.2% and 96% | SNB-75 CNS 122% and 72.2% and 79.7% | SNB-19 CNS 86.1% and 97.4% and 90.3% | U251 CNS 83.2% and 87.1% and 90.4% | PC-3 prostate 88.3% and 89.7% and 101% | SK-MEL-5 melanoma 83.5% and 86.5% and 99.3% | UACC-62 melanoma 73.2% and 80.4% and 61.3% | LOX IMVI melanoma 91% and 85.3% and 89.9% | SK-MEL-28 melanoma 109% and 116%
